Screening data from PubChem BioAssay.
Only some compounds are listed: those with a hit (about 1.7% of all), similar ones and a draw of the others.
ARNT-TACC3 inh = disruptors of human ARNT/TACC3 interaction; Q9Y6A5; AlphaScreen His-ARNT PAS-B/GST-TACC3 binding, luminescence; TACC3 fragment carries E629A point mutation; inhibition, % at 9.99 µM; 390,000 compounds, 0.66% hits;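 active = mean inhibition of replicates at least 50% and at least half of replicates each reaching 50%; inconclusive = half or more replicates reach 50% but mean below 50%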
aDG glyco up = alpha-DG glycosylation activation; Pro5-aDG cells, alpha-DG glycosylation AlphaScreen (IIH6); 0% Pro5, 100% B10-LARGE cell signal; activation, % at 10 µM; 360,000 compounds, 0.22% hits; AID 624168;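 active = activation of at least 8% versus controls, or a plate z-score of at least 8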;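 also: Pro5 are CHO cells carrying HIG-tagged alpha-DG that lacks glycosylation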
H9c2 protect = modulators protecting cardiomyocytes from myocardial damage; AID 588492; protection from H2O2 cell death, % at 20 µM; H9c2 cardiomyocytes, H2O2 injury protection, ATPLite, 2 h; 360,000 compounds, 0.63% hits;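 active = compounds giving at least 50% protection of heart cells from peroxide-induced death in the single-dose screen, raw or plate-pattern-corrected value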
N-glyco inh = N-linked glycosylation inhibition; 360,000 compounds, 0.23% hits; AID 588692; D54 ERlucT glycosylation luciferase reporter, 24 h; percent of 100 nM tunicamycin response; reporter increase, % at 12.5 µM;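 active = mean luciferase reporter signal, scaled so untreated is 0 and the glycosylation-blocking control 100, at or above a set limit in every replicate; inconclusive = mean reaches the limit but not every replicate does; inactive = mean below the limit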;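 also: luciferase carries N-glycosylation sites so blocking glycosylation raises the light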
Vif imaging = HIV Vif inhibition | HEK293T cells, Vif self-association by quenched fluorescence, imaging, 24 h | inhibition, % at 7.49 µM | 340,000 compounds, 0.35% hits; in the data active = inhibition above about 50%, passing the limit was not always enough; inconclusive = no clear call, values can overlap the other calls; inactive = below about 31%
Numbers stand for hits.

Cc1ccc(NC(=O)Cn2c(O)c(N=NC(=O)c3cc4ccccc4cc3O)c3ccccc32)cc1 was read as ARNT-TACC3 inh inactive, aDG glyco up inactive, H9c2 protect inactive, N-glyco inh inactive and Vif imaging inactive.
Screening O=C(c1ccc(-c2nc3ccccc3s2)o1)N1CCN(c2ccccc2O)CC1 returned ARNT-TACC3 inh inactive, aDG glyco up inactive, H9c2 protect 52.3, N-glyco inh inactive and Vif imaging inactive.
Screening COc1cc(/C=N/Nc2nc(=O)[nH]nc2C)cc([N+](=O)[O-])c1O returned ARNT-TACC3 inh 75.7, aDG glyco up inactive, H9c2 protect inactive, N-glyco inh inactive and Vif imaging inactive.
For C[C@@H]1CCCCO[C@H](CN(C)Cc2ccncc2)[C@H](C)CN([C@H](C)CO)C(=O)c2cc(NS(=O)(=O)c3cn(C)cn3)ccc2O1 the results were ARNT-TACC3 inh inactive.
For COc1ccc(CN(C)C[C@H]2OCCCC[C@@H](C)Oc3ccc(NC(=O)Nc4ccccc4)cc3C(=O)N([C@H](C)CO)C[C@@H]2C)cc1 the results were ARNT-TACC3 inh inactive.
`CC1CC(C)CN(C(=O)COC(=O)c2ccc([N+](=O)[O-])o2)C1` (stereo not given) gave ARNT-TACC3 inh inactive, aDG glyco up inactive, H9c2 protect inactive, N-glyco inh inactive and Vif imaging inactive.
`O=[N+]([O-])c1ccc(N2CCN(S(=O)(=O)c3ccc(Cl)cc3)CC2)cc1NCC1CCCO1` (stereo not given) gave ARNT-TACC3 inh inactive, aDG glyco up inactive, H9c2 protect inactive, N-glyco inh inactive and Vif imaging 57.4.
For Cc1cccc2c(N)c3c(nc12)N(C)CC3 the results were ARNT-TACC3 inh inactive, aDG glyco up inactive, H9c2 protect inactive, N-glyco inh 30 and Vif imaging inactive.
CCOC(=O)N1CCN(C2=C(NS(=O)(=O)c3ccc(NC(C)=O)cc3)C(=O)c3ccccc3C2=O)CC1 was read as ARNT-TACC3 inh 31, aDG glyco up inactive, H9c2 protect inactive, N-glyco inh inactive and Vif imaging inactive.
C[C@@H]1CCCCO[C@@H](CN(C)C(=O)Cc2ccccc2)[C@@H](C)CN([C@H](C)CO)C(=O)c2cc(NC(=O)Nc3ccc4c(c3)OCO4)ccc2O1 was read as ARNT-TACC3 inh inactive.
CC(=NNC(=S)N1CCN(c2ccccn2)CC1)c1nccs1 was read as ARNT-TACC3 inh 66.2, aDG glyco up inactive, H9c2 protect inactive, N-glyco inh inactive and Vif imaging inactive.
Screening CCN(CC)C(=O)c1sc2nc(-c3ccncc3)[nH]c(=O)c2c1C returned aDG glyco up inactive, H9c2 protect inactive, N-glyco inh inactive and Vif imaging inactive.
CCOc1ccc(Nc2nc(N(C)c3ccccc3)nc(N)c2[N+](=O)[O-])cc1 was read as ARNT-TACC3 inh inactive, aDG glyco up inactive, H9c2 protect inactive, N-glyco inh 36.1 and Vif imaging inactive.
Screening Cc1ccccc1S(=O)(=O)NNC(=O)C(=O)NNc1ccccn1 returned ARNT-TACC3 inh 70, aDG glyco up inactive, H9c2 protect inactive, N-glyco inh inactive and Vif imaging inactive.
For CO[C@@H](CN(C)Cc1cc(F)ccc1F)[C@H](C)CN(C(=O)Nc1ccc(F)cc1)[C@@H](C)CO the results were ARNT-TACC3 inh inactive.
For COc1ccc(NC(=O)Nc2ccc3c(c2)CC(=O)N([C@@H](C)CO)C[C@H](C)[C@H](CN(C)Cc2ccc(Oc4ccccc4)cc2)O3)cc1 the results were ARNT-TACC3 inh inactive.
Cc1ccc(S(=O)(=O)Nc2nc3ccccc3nc2NCc2ccco2)cc1 was read as ARNT-TACC3 inh inactive, aDG glyco up inactive, H9c2 protect inactive, N-glyco inh inactive and Vif imaging inactive.
For Cc1ccc(S(=O)(=O)N(C)C[C@H]2OCCCC[C@H](C)Oc3ccc(NC(=O)Nc4cccc5ccccc45)cc3C(=O)N([C@H](C)CO)C[C@@H]2C)cc1 the results were ARNT-TACC3 inh inactive.
CC(C)(C)c1nn(-c2ccccc2)c2[nH]c(=O)c(CNCc3ccco3)cc12 was read as ARNT-TACC3 inh inactive, aDG glyco up inactive, H9c2 protect 79, N-glyco inh inactive and Vif imaging inactive.
`C[C@@H]1CN([C@H](C)CO)C(=O)c2c(c3ccccc3n2C)-c2ccccc2CO[C@@H]1CN(C)C(=O)[C@H]1CCCN1C` gave ARNT-TACC3 inh inactive.
For CCc1nc2ccc(C(=O)Nc3cccc(OCC(=O)N(C)C)c3)cn2c1N(C)Cc1cc2ccccc2s1 the results were aDG glyco up inactive, H9c2 protect 54.2, N-glyco inh inactive and Vif imaging inactive.
Screening C[C@H]1CN([C@@H](C)CO)C(=O)Cc2cc(NC(=O)NC3CCCCC3)ccc2O[C@@H]1CN(C)C returned ARNT-TACC3 inh inactive.
Screening COc1ccc(CCNc2nc(=S)[nH]c3cc(OC)c(OC)cc23)cc1OC returned ARNT-TACC3 inh 55.6, aDG glyco up inactive, H9c2 protect inactive and N-glyco inh inactive.
`COc1cc(/C=N/NC(=O)c2cc(-c3cccn3C)n[nH]2)cc(OC)c1OC` gave ARNT-TACC3 inh inactive, aDG glyco up inactive, H9c2 protect inactive, N-glyco inh 67.7 and Vif imaging inactive.
For Cc1ccc(-c2nn3c(C)nnc3c3ccccc23)cc1S(=O)(=O)NCCN1CCOCC1 the results were ARNT-TACC3 inh inactive, aDG glyco up inactive, H9c2 protect inactive, N-glyco inh inactive and Vif imaging inactive.
Screening CO[C@@H]1CN(C)C(=O)c2cc(NC(=O)c3nc4ccccc4s3)ccc2OC[C@H](C)N(Cc2ccncc2)C[C@@H]1C returned ARNT-TACC3 inh inactive.
O=C(C[C@H]1CC[C@@H](NC(=O)CN2CCOCC2)[C@H](CO)O1)NCc1cccc(F)c1 was read as ARNT-TACC3 inh inactive.
`Cc1cc(C)n(S(=O)(=O)c2ccc(F)cc2)n1` gave ARNT-TACC3 inh inactive, aDG glyco up inactive, H9c2 protect inactive, N-glyco inh inactive and Vif imaging inactive.
Screening CCOC(=O)c1c(NC(=O)c2cc3n(n2)C(C(F)(F)F)CC(c2cccs2)N3)sc(C)c1C (stereo not given) returned aDG glyco up inactive, H9c2 protect inactive, N-glyco inh 98 and Vif imaging inactive.
Cc1cc(O)c2c(c1O)C(=O)[C@]13C(=C2O)C(=O)[C@@H]2[C@@H](O)[C@H]1[C@@H]1[C@H](O)[C@H]3C(=O)C3=C(O)c4c(O)cc(C)c(O)c4C(=O)[C@]312 was read as ARNT-TACC3 inh 47.4, aDG glyco up inactive, H9c2 protect inactive, N-glyco inh inactive and Vif imaging inactive.
CCN(CC)CCNc1nc2cc(OC)c(OC)cc2c2nc(-c3ccccc3)nn12 was read as ARNT-TACC3 inh inactive, aDG glyco up inactive, H9c2 protect inactive, N-glyco inh 71 and Vif imaging inactive.
`Cc1cc(C)c(S(=O)(=O)N2CCN(c3ccc([N+](=O)[O-])c(NCC4CCCO4)c3)CC2)c(C)c1` (stereo not given) gave ARNT-TACC3 inh inactive, aDG glyco up inactive, H9c2 protect inactive, N-glyco inh inactive and Vif imaging inactive.
For CC(C)C1Nc2ccc(C(=O)N3CCN(c4ccccn4)CC3)cc2NC1=O (stereo not given) the results were ARNT-TACC3 inh inactive, aDG glyco up inactive, H9c2 protect 51.4, N-glyco inh inactive and Vif imaging inactive.
For COCCn1c(COc2ccccc2)nnc1SCC(N)=O the results were ARNT-TACC3 inh inactive, aDG glyco up inactive, H9c2 protect inactive, N-glyco inh inactive and Vif imaging 60.
